High-throughput results as filed in PubChem.
This is a sample that favours compounds with a hit; in the whole collection about 0.9% have one here.
UGM FP inh – blocks M. tuberculosis UGM enzyme | purified UGM, fluorescence polarization probe displacement | 0.06% of 320,000 active | P9WIQ1 | inhibition, % at 10 µM; in the data active = inhibition above about 10%, passing the limit was not always enough; inconclusive = no clear call, values can overlap the other calls
Rv3671c protease – inhibits the M. tuberculosis serine protease Rv3671c; P9WHR9; inhibition, % at 5.96 µM; 0.048% of 320,000 active; AID 2606; in the data active = inhibition above about 38%;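 note: extracellular domain of Rv3671c used as enzyme; 0% = enzyme with DMSO and 100% = no enzyme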
Target sequence (P9WHR9 whole entry, looked up, the tested form may be a part): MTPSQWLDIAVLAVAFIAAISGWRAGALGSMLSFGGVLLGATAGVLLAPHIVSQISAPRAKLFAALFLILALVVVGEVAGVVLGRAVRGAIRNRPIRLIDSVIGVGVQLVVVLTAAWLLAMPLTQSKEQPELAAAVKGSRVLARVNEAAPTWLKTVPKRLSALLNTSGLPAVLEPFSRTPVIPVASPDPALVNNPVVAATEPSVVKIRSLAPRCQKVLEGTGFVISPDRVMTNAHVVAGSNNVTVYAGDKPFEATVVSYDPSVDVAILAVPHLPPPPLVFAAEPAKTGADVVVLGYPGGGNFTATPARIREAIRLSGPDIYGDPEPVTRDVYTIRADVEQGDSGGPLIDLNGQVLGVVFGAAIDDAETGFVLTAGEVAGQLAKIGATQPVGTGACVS
TcdB inh – inhibitors of Clostridioides difficile toxin B glycohydrolase. 0.24% of 350,000 active. TcdB glycohydrolase enzymatic assay, plate reader. P18177. inhibition, % at 9.99 µM. AID 652162; in the data active = inhibition above about 10%
BioA inh – BioA (M. tuberculosis) enzyme inhibition; inhibition, % at 9.99 µM; purified M. tuberculosis BioA enzyme, plate reader; 0.096% of 360,000 active; in the data active = inhibition above about 40%; inconclusive = no clear call, values can overlap the other calls
FadD28 binding – inhibitors of Mycobacterium tuberculosis FadD28 bisubstrate binding; inhibition, % at 12.5 µM; FadD28 bisubstrate probe binding, fluorescence polarization; AID 588549; 0.22% of 360,000 active; in the data active = inhibition above about 8.5%, passing the limit was not always enough; inconclusive = no clear call, values can overlap the other calls
RecA splice inh – inhibitors of M. tuberculosis RecA intein splicing; P9WHJ3; cell-free RecA intein splicing, fluorescence; inhibition, % (concentration not given with the values); 0.75% of 290,000 active; AID 2221; in the data active = inhibition above about 30%; inconclusive = no clear call, values can overlap the other calls;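 note: 0% = vehicle wells and 100% = reference inhibitor control wells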
Starred values were filed as active, the others as inactive; ? = inconclusive; / = no result given.

SMILES	UGM FP inh	Rv3671c protease	TcdB inh	BioA inh	FadD28 binding	RecA splice inh
CC(=O)Nc1cnc(-c2ccccc2O)cn1	/	/	12*	-2	-3	/
O=C(CCCN1C(=O)/C(=C\c2ccccc2)SC1=S)Nc1ccc(O)cc1C(=O)O	4	-7	0	5	2	41*
Cc1ccc(C(=O)OCC(=O)c2cc(C)n(CC3CCCO3)c2C)cc1 (stereo not given)	-1	0	16*	/	-4	0
COc1ccccc1-n1c(SCC(=O)O)nc2c(sc(=S)n2-c2ccc(C)c(C)c2)c1=O	3	0	11*	/	0	-44
C[C@@H]1CN([C@H](C)CO)S(=O)(=O)c2ccc(C#CCN(C)C)cc2O[C@H]1CN(C)Cc1ccccn1	/	/	-1	1	/	/
O=C(CC(=O)c1ccncc1)c1ccccc1	/	/	0	/	-2	/
O=C(N[C@H]1C=C[C@H](CC(=O)N2CCCCC2)O[C@H]1CO)c1cccc(F)c1	/	/	-5	1	/	/
CCOc1ccc2c(C)nc(NC3=NC(C)(C)C=C(C)N3)nc2c1	0	4	11*	3	-3	-1
Cc1cc(C(=O)Nc2cccc3c2O[C@H](CN(C)CC2CC2)[C@@H](C)CN([C@@H](C)CO)C3=O)n(C)n1	/	/	0	0	/	/
CCN(CC)c1ccc(/C=N/NC(=O)c2ccc3nc[nH]c3c2)c(O)c1	2	35	/	-1	27*	/
CCOc1ccccc1-n1c(=S)sc2c(=O)n(-c3ccc(F)cc3)c(SCC(=O)O)nc21	3	1	20*	-1	/	-5
Clc1ccc(Sc2ccc(/C=N/n3cnnc3)o2)cc1	1	3	/	11	-3	24
CCc1cccc2c(C(=O)CN3C(=O)NC4(CCCCC4)C3=O)c[nH]c12	4	-5	0	0	13*	/
COc1ccc(CNC(=O)C[C@H]2CC[C@@H](NC(=O)c3ccc4c(c3)OCO4)[C@H](CO)O2)cc1	/	/	0	0	/	/
C[C@H]1CN([C@@H](C)CO)C(=O)c2cc(NC(=O)NC3CCCCC3)ccc2O[C@@H]1CN(C)S(=O)(=O)c1ccc(Cl)cc1	/	/	0	-2	/	/
O=C(N/N=C/c1c[nH]c2ccccc12)c1cc(Br)ccc1O	0	12	0	9	29*	-2
CCC(=O)N1C[C@H](C)[C@H](OC)CN(C)C(=O)c2ccc(NC(=O)c3ccc(F)cc3)cc2OC[C@@H]1C	/	/	0	-1	/	/
COc1cc2[nH]c(=S)n(Cc3cccs3)c(=O)c2cc1OC	1	-10	25*	0	0	-2
O=C1CC(=Nc2ccc([N+](=O)[O-])cc2)NN1c1c(Cl)cc(Cl)cc1Cl	/	/	3	-1	15*	/
O=c1ccc2[n+]([O-])c3ccc(O)cc3oc-2c1	/	/	-3	/	98*	9
CCc1cccc(NC(=O)COC(=O)/C=C/c2cccs2)c1	6	-8	0	21	20*	1
CCOC(=O)N1CCN=C1SCc1ccc(Cl)c(Cl)c1	3	-4	12*	0	-3	23
C/C(=N/NC(=O)c1cc2ccccc2cc1O)C1C(=O)c2ccccc2C1=O	1	23	/	0	37*	27
CCOC(=O)c1cc([N+](=O)[O-])sc1NC(=O)CC	-5	5	0	0	-4	-2
O=C(NCCc1ccc(F)cc1)c1cccc2c1C(=O)c1ccc(N3CCC(Cc4ccccc4)CC3)cc1S2(=O)=O	11*	-23	/	-4	1	/
SMILES	UGM FP inh	Rv3671c protease	TcdB inh	BioA inh	FadD28 binding	RecA splice inh
CC(=O)Nc1ccc(NC(=O)[C@@H]2CCCN2S(=O)(=O)c2ccc3c(c2)OCCO3)cc1	-2	0	16*	-1	-2	-2
CCOC(=O)/C(C#N)=C1\CC2CCC1(C)C2(C)C (stereo not given)	13*	1	0	/	-2	-1
CN=c1scc(-c2ccco2)n1/N=C/c1ccc(O)c(O)c1	/	/	0	/	11*	-3
C[C@@H]1CN([C@H](C)CO)C(=O)Cc2cc(N(C)C)ccc2O[C@@H]1CN(C)S(=O)(=O)c1cccs1	/	/	-1	2	/	/
O=C(Nc1cc(SCCO)cc([N+](=O)[O-])c1)c1ccco1	3	-2	/	1	1	-2
COc1ccc(S(=O)(=O)N[C@@H]2CC[C@H](CCn3cc(-c4cccc(F)c4)nn3)O[C@@H]2CO)cc1	/	/	1	3	/	/
NS(=O)(=O)c1cccc(NS(=O)(=O)c2ccc(/C=C/C(=O)OCC(=O)c3ccccc3)cc2)c1	1	-17	0	-1	10*	-1
CCOc1ccc(C(=O)NC(=S)Nc2cccnc2)cc1	12*	-5	2	/	-4	0
CC1(C)CC(=O)C(C=Nc2ccc(N)cc2)=C(O)C1	2	-12	13*	/	-8	-7
O=C(O)c1cc(O)c2c(c1)[C@H]([C@H]1c3cc(C(=O)O)cc(O)c3C(=O)c3c(O[C@@H]4O[C@H](CO)[C@@H](O)[C@H](O)[C@H]4O)cccc31)c1cccc(OC3O[C@H](CO)[C@@H](O)[C@H](O)[C@H]3O)c1C2=O (stereo not given in full)	3	75*	-51	3	29*	-3
Cc1ccc(-c2nc3sc(C#N)c(N)n3c(=O)c2C#N)cc1	13*	-13	0	-4	-3	-6
O=C(COC(=O)COc1cccc(Br)c1)NCc1ccc2c(c1)OCO2	11*	-3	1	2	-4	/
O=C(NCc1ccco1)C1OCCc2ccccc21 (stereo not given)	2	-9	/	2	0	3
O=C(C[C@H]1CC[C@@H](NC(=O)CN2CCOCC2)[C@@H](CO)O1)NCc1cccc(F)c1	/	/	1	0	/	/
COc1cccc(NC(=O)N2CC3(C2)[C@H](c2ccccc2)[C@@H](CO)N3C(=O)C2CC2)c1	/	/	-1	/	/	/
Cc1cc2ccccc2c(=O)[nH]1	0	11	/	-1	-3	-2
C[C@H]1CCCCO[C@@H](CN(C)C(=O)C2CCCCC2)[C@@H](C)CN([C@@H](C)CO)C(=O)c2cc(NS(=O)(=O)c3cn(C)cn3)ccc2O1	/	/	-1	-2	/	/
C[C@H](O)C#Cc1cnc2c(c1)C(=O)N([C@H](C)CO)C[C@H](C)[C@H](CN(C)C(=O)Nc1ccc(C(F)(F)F)cc1)O2	/	/	/	-1	/	/
CC(C)Cc1nnc(NC(=O)CCC(=O)NCc2ccccc2Cl)s1	1	-4	13*	/	-2	-1
CNc1n[nH]c(=S)s1	3	6	24*	-1	0	-1
COc1ccccc1NC(=O)N1C[C@@H](O)COC[C@H]2O[C@H](CC(=O)NCc3ccccc3)CC[C@@H]21	/	/	2	0	/	/
CO[C@H]1CN(C)C(=O)c2cc(NC(=O)NC(C)C)ccc2OC[C@H](C)NC[C@@H]1C	/	/	/	-1	/	/
CC(=O)N(C)C[C@@H]1Oc2cc(C#CC3CC3)ccc2S(=O)(=O)N([C@H](C)CO)C[C@@H]1C	/	/	/	3	/	/
COc1ccc(NC(=O)N(C)C[C@@H]2Oc3ncccc3C(=O)N([C@H](C)CO)C[C@@H]2C)cc1	/	/	-1	1	/	/
O=C(Cc1ccccc1)NNC(=S)NC(=O)c1cccnc1	0	4	19*	0	-2	1
COC(=O)C[C@@H]1CC[C@@H]2[C@H](COC[C@H](O)CN2C(=O)Nc2ccccc2OC)O1	/	/	13*	3	/	/
COc1ccc(NC(=O)Nc2ccc3c(c2)C(=O)N([C@H](C)CO)C[C@H](C)[C@H](CN(C)Cc2ccc4c(c2)OCO4)OCCCC[C@H](C)O3)cc1	/	/	0	-1	/	/
